{
  "source": "PubChem BioAssay (NCI)",
  "note": "Where “and” joins values, the source holds several entries; their conditions need not be identical. Identical values can stand only once. About 83,000 compounds went through this panel and 20% of them were active in at least one assay; those are over-represented in the sample as a whole.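 96-well plates, one dose, 48 hours. Percent growth reported; active if below 10.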 Calls of active or inactive are those of the source.",
  "data": [
    {"test_system": "UO-31 renal", "assay": "NCI-60 one-dose screen, 48 h (100 = growth as untreated, 0 = no growth, -100 = all killed)", "conditions": "10 µM", "values": [
      {"smiles": "COc1ccccc1[As]=[As]c1ccccc1OC", "note": "(stereo not drawn)", "growth": "-93.1% (active)"},
      {"smiles": "O=S(=O)(F)c1ccc(Cl)cc1", "growth": "91.5% (inactive)"},
      {"smiles": "C/C1=C\\[C@H](C)C[C@H](C)OC(=O)C[C@H](c2ccc(O)cc2)NC(=O)[C@@H](Cc2c(Br)[nH]c3ccccc23)N(C)C(=O)[C@H](C)NC(=O)[C@@H](C)C1", "growth": "-92.1% (active)"},
      {"smiles": "CC1CCC2(OC1)OC1C(O)C3C4CCC5CC(OC6OC(CO)C(OC7OC(CO)C(O)C(OC8OCC(O)C(O)C8O)C7OC7OC(CO)C(O)C(OC8OC(CO)C(O)C(O)C8O)C7O)C(O)C6O)C(O)CC5(C)C4CCC3(C)C1C2C", "note": "(stereo not drawn)", "growth": "-96.8% (active)"},
      {"smiles": "[Cl][Hg][c]1ccc2ccccc2c1", "growth": "-89.3% (active)"},
      {"smiles": "COc1cc(/C=C(/C)[N+](=O)[O-])ccc1O", "growth": "-10.8% (active) and -16.8% (active)"},
      {"smiles": "O=[N+]([O-])c1cc[n+]([O-])c2ccccc12", "growth": "-29.5% (active)"},
      {"smiles": "[O-][n+]1ccccc1S", "growth": "62% (inactive)"},
      {"smiles": "NNc1ccccc1", "growth": "64% (inactive)"},
      {"smiles": "O=C1CCC(=O)N1SC(Cl)(Cl)Cl", "growth": "99.1% (inactive)"},
      {"smiles": "Cc1cc([N+](=O)[O-])c2ccccc2[n+]1[O-]", "growth": "-26.7% (active) and -48.8% (active)"},
      {"smiles": "CC/C(=C/c1ccc(OC)cc1)[N+](=O)[O-]", "growth": "-61.6% (active)"},
      {"smiles": "COc1cc(/C=C\\[N+](=O)[O-])ccc1O", "growth": "44.5% (inactive) and 70.1% (inactive)"},
      {"smiles": "COC(=O)C1C(O)C(C)C(O)C(C)/C=C\\C=C(C)C(=O)Nc2c(C)c(OC(C)=O)c3c(c2O)C(=O)C(C)=C2OCOC(=C23)C(C)=CC(C)(O)C(O)C(C)C1O", "note": "(stereo not drawn)", "growth": "103% (inactive)"},
      {"smiles": "COC1CC2C=C(C)/C=C/C=C/C(=O)NC(c3ccccc3)C/C=C/CCC(O)CC(=O)C2=C1O", "note": "(stereo not drawn)", "growth": "-95.7% (active)"},
      {"smiles": "C=C1C(=O)O[C@@H]2C[C@@H](C)[C@@H]3C=CC(=O)[C@@]3(C)[C@@H](O)[C@H]12", "growth": "-94.9% (active)"},
      {"smiles": "CC12OOC(c3ccccc31)c1c2ccc2ccccc12", "note": "(stereo not drawn)", "growth": "-95.4% (active)"},
      {"smiles": "Cn1c(O)c(N=O)c(=O)n(C)c1=O", "growth": "89.1% (inactive) and 85.7% (inactive)"},
      {"smiles": "CC(C)C1(NC(=O)C2CC3c4cccc5[nH]cc(c45)CC3N(C)C2)OC2(O)C3CCCN3C(=O)C(Cc3ccccc3)N2C1=O", "note": "(stereo not drawn)", "growth": "91.3% (inactive)"},
      {"smiles": "C#CC1(O)CCC(C(C)(C)C)CC1", "note": "(stereo not drawn)", "growth": "108% (inactive)"},
      {"smiles": "O=[N+]([O-])/C=C/c1ccc(Cl)cc1[N+](=O)[O-]", "growth": "-45.7% (active)"},
      {"smiles": "COC(C(=O)C(O)C(C)O)C1Cc2cc3cc(OC4CC(OC(C)=O)C(OC5CC(O)C(OC)C(C)O5)C(C)O4)cc(O)c3c(O)c2C(=O)C1OC1CC(OC2CC(OC3CC(C)(O)C(OC(=O)C(C)C)C(C)O3)C(O)C(C)O2)C(O)C(C)O1", "note": "(stereo not drawn)", "growth": "-35.2% (active)"},
      {"smiles": "COC12c3c(C)cc(O)c4c(=O)occ(c34)C(=O)C1C13COC(=O)c4c(O)cc(C)c(c41)C(=O)C2C3OC(C)=O", "note": "(stereo not drawn)", "growth": "91.5% (inactive)"},
      {"smiles": "[Cl][Sn]([c]1ccccc1)([c]1ccccc1)[c]1ccccc1", "growth": "-87.9% (active)"},
      {"smiles": "C=NCC#N", "growth": "87.1% (inactive) and 91.8% (inactive)"},
      {"smiles": "CC(=O)[O][Hg][c]1c(C)c(C)cc(C)c1C", "growth": "-86.2% (active)"},
      {"smiles": "[Cl][Hg][c]1ccc(Cl)s1", "growth": "-64.3% (active)"},
      {"smiles": "COc1ccc(/C=C(\\C)[N+](=O)[O-])cc1OC", "growth": "-83% (active)"}
    ]}
  ]
}
